Data published in PubChem BioAssay AID1159580 (chemical genetic matrix, 2015).
Where “and” joins values, the source holds several entries; their conditions need not be identical. Equal entries are not always repeated. Among all 5,500 compounds or so, about 2,000 (36%) were called active. Another 18% or so got no clear call; they are omitted. Cut-off read from the data, not from the text of the source: active = normalized growth mostly below about 0.91 (no sharp cut-off); inconclusive = no clear call, values can overlap the other calls; inactive = mostly above about 0.92. The list shows a part of the results.

Assay: chemical genetic growth profiling, strain panel (AID 1159580);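 note: tested at 20 µM; growth read once vehicle control cultures reached saturation at 30 °C; 1 = growth at the plate median or of vehicle wells; lower values mean less growth of the strain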
Details: S. cerevisiae deletion strains, growth OD

Measured: normalized growth

CN1C(CC(=O)c2ccccc2)CCCC1CC(O)c1ccccc1 (configuration not stated)
inactive: locus YAL013W, strain DEP1, stronger effect = lower value 1.01 | locus YAL021C, strain ccr4, stronger effect = lower value 0.974 | locus YAL026C, strain drs2, stronger effect = lower value 0.976 | locus YAL030W, strain snc1, stronger effect = lower value 0.977 | locus YBL061C, strain skt5, stronger effect = lower value 0.976 | locus YBR009C, strain hhf1, stronger effect = lower value 0.972 | locus YBR021W, strain FUR4, stronger effect = lower value 1.02 | locus YBR023C, strain chs3, stronger effect = lower value 0.977 | locus YBR171W, strain sec66, stronger effect = lower value 0.989 | locus YBR229C, strain ROT2, stronger effect = lower value 1.01 | locus YBR231C, strain swc5, stronger effect = lower value 0.978 | locus YBR279W, strain paf1, stronger effect = lower value 0.984 | locus YCL011C, strain gbp2, stronger effect = lower value 0.966 | locus YCL016C, strain dcc1, stronger effect = lower value 0.978 | locus YCL029C, strain bik1, stronger effect = lower value 0.968 | locus YCL061C, strain MRC1, stronger effect = lower value 0.993 | locus YCL069W, strain vba3, stronger effect = lower value 0.982 | locus YCR088W, strain abp1, stronger effect = lower value 0.984 | locus YDL005C, strain med2, stronger effect = lower value 0.98 | locus YDL035C, strain GPR1, stronger effect = lower value 1.01 | locus YDL040C, strain nat1, stronger effect = lower value 0.976 | locus YDL074C, strain BRE1, stronger effect = lower value 1.01 | locus YDL101C, strain DUN1, stronger effect = lower value 1.01 | locus YDL134C, strain PPH21, stronger effect = lower value 1.01 | locus YDL185W, strain tfp1, stronger effect = lower value 0.992 | locus YDL192W, strain arf1, stronger effect = lower value 0.991 | locus YDR001C, strain nth1, stronger effect = lower value 0.979 | locus YDR069C, strain doa4, stronger effect = lower value 0.999 | locus YDR101C, strain arx1, stronger effect = lower value 0.97 | locus YDR137W, strain rgp1, stronger effect = lower value 0.918 | locus YDR150W, strain NUM1, stronger effect = lower value 1.02 | locus YDR159W, strain sac3, stronger effect = lower value 0.959 | locus YDR162C, strain NBP2, stronger effect = lower value 1.01 | locus YDR195W, strain ref2 0.928 | locus YDR297W, strain sur2, stronger effect = lower value 0.98 | locus YDR318W, strain mcm21, stronger effect = lower value 0.994 | locus YDR334W, strain swr1, stronger effect = lower value 0.975 | locus YDR335W, strain msn5, stronger effect = lower value 0.986 | locus YDR388W, stronger effect = lower value 0.975 | locus YDR392W, strain spt3, stronger effect = lower value 0.934 | locus YDR502C, strain sam2, stronger effect = lower value 0.98 | locus YEL003W, strain gim4, stronger effect = lower value 0.991 | locus YEL037C, strain rad23, stronger effect = lower value 0.984 | locus YEL061C, strain CIN8 (second series), stronger effect = lower value 0.966 | locus YEL061C, strain CIN8, stronger effect = lower value 1.01 | locus YER015W, strain faa2, stronger effect = lower value 0.989 | locus YER016W, strain bim1, stronger effect = lower value 0.98 | locus YER110C, stronger effect = lower value 0.981 | locus YER111C, strain swi4, stronger effect = lower value 0.98 | locus YER155C, strain BEM2 (second series), stronger effect = lower value 0.982 | locus YER155C, strain BEM2, stronger effect = lower value 1.01 | locus YER167W, strain BCK2, stronger effect = lower value 1.02 | locus YFR010W, strain ubp6, stronger effect = lower value 0.967 | locus YGL078C, strain dbp3, stronger effect = lower value 0.977 | locus YGL086W, strain mad1, stronger effect = lower value 0.997 | locus YGL167C, strain pmr1, stronger effect = lower value 0.963 | locus YGL173C, strain kem1, stronger effect = lower value 0.982 | locus YGL227W, strain vid30, stronger effect = lower value 0.962 | locus YGL240W, strain doc1, stronger effect = lower value 0.981 | locus YGL248W, strain PDE1, stronger effect = lower value 1.02 | locus YGL253W, strain hxk2, stronger effect = lower value 0.991 | locus YGR078C, strain PAC10, stronger effect = lower value 0.996 | locus YGR135W, strain pre9, stronger effect = lower value 0.968 | locus YGR229C, strain SMI1, stronger effect = lower value 0.967 | locus YGR252W, strain gcn5, stronger effect = lower value 1 | locus YHR013C, strain ard1, stronger effect = lower value 0.952 | locus YHR027C, strain rpn1, stronger effect = lower value 0.973 | locus YHR030C, strain SLT2, stronger effect = lower value 1.01 and 0.976 | locus YHR079C, strain IRE1 (second series), stronger effect = lower value 0.985 | locus YHR079C, strain IRE1, stronger effect = lower value 0.983 | locus YHR094C, strain hxt1, stronger effect = lower value 0.988 | locus YHR129C, strain ARP1, stronger effect = lower value 1.01 | locus YHR142W, strain chs7, stronger effect = lower value 0.999 | locus YHR200W, strain rpn10, stronger effect = lower value 0.989 | locus YIL066C, strain RNR3, stronger effect = lower value 1.01 | locus YIL073C, strain SPO22, stronger effect = lower value 1.02 | locus YIL125W, strain kgd1, stronger effect = lower value 1 | locus YIR030C, strain dcg1, stronger effect = lower value 0.993 | locus YJL092W, strain hpr5, stronger effect = lower value 0.982 | locus YJL095W, strain BCK1 (second series), stronger effect = lower value 0.979 | locus YJL095W, strain BCK1, stronger effect = lower value 0.975 and 0.978 | locus YJL115W, strain asf1, stronger effect = lower value 0.978 | locus YJL129C, strain trk1, stronger effect = lower value 0.974 | locus YJL134W, strain LCB3, stronger effect = lower value 1.01 | locus YJL154C, strain vps35, stronger effect = lower value 0.97 | locus YJL164C, strain tpk1, stronger effect = lower value 0.996 | locus YJL166W, strain qcr8, stronger effect = lower value 0.984 | locus YJL168C, strain set2, stronger effect = lower value 0.99 | locus YJL187C, strain SWE1 (second series), stronger effect = lower value 0.996 | locus YJL187C, strain SWE1, stronger effect = lower value 0.975 | locus YJR043C, strain POL32, stronger effect = lower value 1 | locus YJR066W, strain TOR1, stronger effect = lower value 0.935
